Consider 14 compounds from PubChem BioAssay (EPA / NIEHS).

Test [1] can be described thus: CCTE_Simmons_MITO_inhib_resp_rate: CCTE's HepG2 Seahorse XF Respirometric Screening Assay at Inhibited Respiratory State [full ETC block], Simmons Lab (AID 2284006). To be noted: actives raise or lower the signal. In a few lines: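 OCR read-out in the inhibited phase following rotenone/antimycin A, after compound and FCCP injections, in HepG2 cells. Seven concentrations (125 nM to 100 uM final), three biological replicates, 6-min cycles over 72 min; DMSO baseline.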

The nature of test [2]: CCTE_Simmons_MITO_viability: CellTiter-Glo Viability Assessment for CCTE's HepG2 Seahorse XF Respirometric Screening Assay [post-hoc], Simmons Lab (AID 2284007; active = hit-call score of the fitted dose curve at least 0.9, where 1 is the maximum;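 for AC50: cells exposed to chemical for 90 min before the ATP read; actives lower ATP signal relative to DMSO baseline meaning reduced viability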). In short, it runs like this:
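Luciferase-coupled ATP luminescence, single endpoint. HepG2, post-respirometry. Compound 125 nM–100 uM final, 7 conc., 90 min. n=3 biological, technical singles. DMSO vehicle/baseline; dichlone 10 nM–100 uM, 8 conc., as positive control.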
(In general: Cellular ATP, detected with luciferase, serves as a proxy for viable cell number.)

The nature of test [3]: CCTE_Shafer_MEA_acute_spike_number: CCTE's Neural Acute Assay for Total Number of Spikes, Shafer Lab (AID 2284008).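 For AC50: curve fitted for decrease in spike count so AC50 reflects inhibitors.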 In a few lines: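 Using an adaptive detector set to 8x rms noise, spikes were counted in 40-min windows before and after compound addition (0.03-40 uM) to rat cortical networks at 37 C; the well-level change from baseline was analysed relative to DMSO.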
Test [4] can be described thus: CCTE_Shafer_MEA_acute_firing_rate_mean: CCTE's Neural Acute Assay for Mean Firing Rate, Shafer Lab (AID 2284009).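 Note: analyzed for loss of signal so actives lower firing rate relative to DMSO.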 In a few lines: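 Spontaneous spiking of primary rat cortical networks, DIV 13/15, 37 C. Compound 0.03-40 uM, n ≥3 wells; 40 min baseline vs 40 min treated. Endpoint fitted in loss-of-signal direction against DMSO.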
The nature of test [5]: CCTE_Harrill_HTTr_Viability_MCF7: CCTE's 6-hour Cell Viability Assessment for the High-Throughput Transcriptomics (HTTr) Platform, in MCF-7 cells cultured in DMEM + 10% fetal bovine serum, Harrill Lab (AID 2284010). In a few lines:
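PI exclusion, high-content imaging; 8-pt dilution series, 6 h exposure; bidirectional fit vs DMSO (neg. ctrl/baseline); gain of signal = loss of membrane integrity.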

The nature of test [6]: CCTE_Harrill_HTTr_Apoptosis_MCF7: CCTE's 6-hour Apoptosis Assessment for the High-Throughput Transcriptomics (HTTr) Platform, in MCF-7 cells cultured in DMEM + 10% fetal bovine serum, Harrill Lab (AID 2284011). In a few lines:
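Apoptosis in MCF-7 cells grown in DMEM with 10% fetal bovine serum was scored after a six hour exposure by high content imaging of caspase-3/7 activation (CellEvent Caspase 3/7 Green), with DMSO serving as negative control and baseline.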

Test [7] can be described thus: CCTE_Harrill_HTTr_CellCount_MCF7: CCTE's Cell Proliferation Assessment for the High-Throughput Transcriptomics (HTTr) Platform, Harrill Lab (AID 2284012; active = hit-call score of the fitted dose curve at least 0.9, where 1 is the maximum;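 note: count of Hoechst-stained nuclei per well by high-content imaging in MCF-7 cells; cells exposed to compound for six hours; intended direction is loss of nuclei count meaning fewer cells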). In short, it runs like this: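 Readout: Hoechst nuclear count by high-content imaging. MCF-7, 8-point dilution series, 6 h exposure. Bidirectional fit vs DMSO baseline.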
Test [8] can be described thus: CCTE_Shafer_MEA_acute_burst_number: CCTE's Neural Acute Assay for Single-Electrode Bursts, Shafer Lab (AID 2284013). In short, it runs like this: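 Burst totals were derived with adaptive spike detection (8x rms threshold) on filtered signals from rat cortical cultures; change relative to pre-treatment baseline after 40-min compound exposure (0.03-40 uM) was fitted in the negative direction against DMSO.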

The nature of test [9]: CCTE_Shafer_MEA_acute_burst_duration_mean: CCTE's Neural Acute Assay for Mean Burst Duration, Shafer Lab (AID 2284014).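 Note: hits are decreases in mean burst duration relative to DMSO controls.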 In short, it runs like this: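 Acute exposure of mature rat cortical networks (DIV 13 or 15) grown on microelectrode arrays to 0.03-40 uM compound. Mean burst duration compared with the 40-min pre-dose baseline over a 40-min post-dose recording at 37 C.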

Test [10] in a line: CCTE_Shafer_MEA_acute_interburst_interval_mean: CCTE's Neural Acute Assay for Mean Interburst Interval, Shafer Lab (AID 2284016).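 Note: percent change of mean interburst interval versus each well's own pre-dose baseline; curves fitted for decrease in interburst interval relative to DMSO.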 In a few lines: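 MEA recording of spontaneous network bursting in primary rat cortical cultures; mean interburst interval was compared before and after a 40-min compound exposure (0.03-40 uM) and expressed as percent change, relative to DMSO.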
Test [11] in a line: CCTE_Shafer_MEA_acute_burst_percentage_mean: CCTE's Neural Acute Assay for Percentage of Spikes in a Burst, Shafer Lab (AID 2284017).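 For AC50: curve fitted for loss of signal so potency reflects decreased burst percentage.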 In a few lines:
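Compounds were tested at 0.03-40 uM on primary rat cortical neuron networks grown over microelectrodes, with at least three wells per compound. Spontaneous firing was recorded for 40 min before and 40 min after dosing, and the change in burst percentage was computed per well.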

A short description of test [12]: CCTE_Shafer_MEA_acute_burst_percentage_std: CCTE's Neural Acute Assay for Standard Deviation of Burst Percentage, Shafer Lab (AID 2284018).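 Note: fitted in the negative direction so actives lower burst percentage SD.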 In a few lines:
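Primary rat cortical neurons on 16-electrode MEA wells were recorded 40 min at baseline (DIV 13 or 15), then 40 min after compound (0.03-40 uM), at 37 C. Well value is SD across electrodes of spikes-in-bursts/total spikes; endpoint is percent change, DMSO-referenced.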

A short description of test [13]: CCTE_Shafer_MEA_acute_per_network_burst_spike_number_mean: CCTE's Neural Acute Assay for Average Number of Spikes in a Network Burst, Shafer Lab (AID 2284019).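 For AC50: curve fitted for loss of signal so actives reduce spikes per network burst.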 In a few lines: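 Acute exposure of rat primary cortical networks (DIV 13/15) on MEAs; adaptive spike detection at 8x rms noise, 37 C. Percent change in spikes per network burst after 40 min with compound (0.03-40 uM), negative direction vs DMSO.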

Another test deals with DIO1 (gene 1733). As to the kind of experiment: CCTE_GLTED_hDIO1: CCTE's human Deiodinase 1 (DIO1) Inhibition Assay, Great Lakes Toxicology and Ecology Division (GLTED) Lab (AID 2283987; active = hit-call score of the fitted dose curve at least 0.9, where 1 is the maximum;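 note: isolated human DIO1 enzyme in a cell-free setup rather than cells; enzyme activity read as free iodide liberated from substrate via Sandell-Kolthoff colorimetry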). In a few lines: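 Chemicals are tested on human DIO1 without cells for 3 h. Uninhibited enzyme frees iodide, which speeds cerium(IV) reduction by arsenic and is read by spectrophotometry.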

Test [14] addresses Nucleoli Translocation, AR (gene 367) (UniProt P10275). As to the kind of experiment: UPITT_HCI_U2OS_AR_TIF2_Nucleoli_Antagonist: University of Pittsburgh U2OS Androgen Receptor-Transcriptional Intermediary Factor 2 (AR-TIF2) Antagonism High Content Imaging Assay for Nucleoli Translocation (AID 2283997; active = hit-call score of the fitted dose curve at least 0.9, where 1 is the maximum). In a few lines: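 An antagonist-mode imaging screen: engineered U2OS (AR-RFP, TIF2-GFP) exposed to 20 uM compound, 0.2% DMSO. Activity reflects nucleolar red fluorescence change relative to DHT baseline.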

Test [15] addresses Ratio of Nucleoli Translocation and Cytoplasm, AR (gene 367) (UniProt P10275). As to the kind of experiment: UPITT_HCI_U2OS_AR_TIF2_Nucleoli_Cytoplasm_Ratio_Agonist: University of Pittsburgh U2OS Androgen Receptor-Transcriptional Intermediary Factor 2 (AR-TIF2) Agonism High Content Imaging Assay for Ratio of Nucleoli Translocation and Cytoplasm (AID 2284000; active = hit-call score of the fitted dose curve at least 0.9, where 1 is the maximum;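 note: hits raise the red nucleolar to cytoplasm ratio above vehicle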). In short, it runs like this:
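Primary screen at 20 uM final (0.2% DMSO), then triplicate confirmation and dose-response from 0.195 to 50 uM final (0.5% DMSO). Cells: U2OS with AR-RFP and TIF2-GFP. Endpoint is the nucleoli/cytoplasm red-fluorescence ratio, gain-of-signal vs DMSO.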

Test [16] has as its target Nucleoli Translocation, AR (gene 367) (UniProt P10275). Nature of the test: UPITT_HCI_U2OS_AR_TIF2_Nucleoli_Agonist: University of Pittsburgh U2OS Androgen Receptor-Transcriptional Intermediary Factor 2 (AR-TIF2) Agonism High Content Imaging Assay for Nucleoli Translocation (AID 2283998; active = hit-call score of the fitted dose curve at least 0.9, where 1 is the maximum). In short, it runs like this: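 High-content images quantify nucleolar accumulation of RFP-fused AR in cells also expressing GFP-TIF2; the endpoint is fitted as signal gain versus DMSO controls across final concentrations of 0.195 to 50 uM.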

Test [17] concerns the target Ratio of Nucleoli Translocation and Cytoplasm, AR (gene 367) (UniProt P10275). As to the kind of experiment: UPITT_HCI_U2OS_AR_TIF2_Nucleoli_Cytoplasm_Ratio_Antagonist: University of Pittsburgh U2OS Androgen Receptor-Transcriptional Intermediary Factor 2 (AR-TIF2) Antagonism High Content Imaging Assay for Ratio of Nucleoli Translocation and Cytoplasm (AID 2283999; active = hit-call score of the fitted dose curve at least 0.9, where 1 is the maximum;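 note: antagonists lower the DHT-driven ratio of nucleolar to cytoplasmic red signal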). In a few lines:
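Read-out is the ratio of nucleolar to cytoplasmic AR-RFP fluorescence, imaged by high-content microscopy in U2OS cells coexpressing TIF2-GFP. Single-point 20 uM screen, triplicate confirmation, then 0.195–50 uM dose response; activity referenced to DHT baseline.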

Values joined by “and” are separate entries in the source; they are usually repeats but may differ in a detail not shown here. Equal values may be shown once. Records with an inconclusive call do not appear. More than one record can exist for a structure, and the calls need not agree. Active and inactive are the calls of the source. Rule for the calls, unless noted: active = hit-call score of the fitted dose curve at least 0.9, where 1 is the maximum; inactive = score below 0.9.

In general, AC50 refers to the concentration at which the activity in the assay is half-maximal.

Sequence of Nucleoli Translocation, AR (gene 367) (P10275 whole entry, looked up, the tested form may be a part): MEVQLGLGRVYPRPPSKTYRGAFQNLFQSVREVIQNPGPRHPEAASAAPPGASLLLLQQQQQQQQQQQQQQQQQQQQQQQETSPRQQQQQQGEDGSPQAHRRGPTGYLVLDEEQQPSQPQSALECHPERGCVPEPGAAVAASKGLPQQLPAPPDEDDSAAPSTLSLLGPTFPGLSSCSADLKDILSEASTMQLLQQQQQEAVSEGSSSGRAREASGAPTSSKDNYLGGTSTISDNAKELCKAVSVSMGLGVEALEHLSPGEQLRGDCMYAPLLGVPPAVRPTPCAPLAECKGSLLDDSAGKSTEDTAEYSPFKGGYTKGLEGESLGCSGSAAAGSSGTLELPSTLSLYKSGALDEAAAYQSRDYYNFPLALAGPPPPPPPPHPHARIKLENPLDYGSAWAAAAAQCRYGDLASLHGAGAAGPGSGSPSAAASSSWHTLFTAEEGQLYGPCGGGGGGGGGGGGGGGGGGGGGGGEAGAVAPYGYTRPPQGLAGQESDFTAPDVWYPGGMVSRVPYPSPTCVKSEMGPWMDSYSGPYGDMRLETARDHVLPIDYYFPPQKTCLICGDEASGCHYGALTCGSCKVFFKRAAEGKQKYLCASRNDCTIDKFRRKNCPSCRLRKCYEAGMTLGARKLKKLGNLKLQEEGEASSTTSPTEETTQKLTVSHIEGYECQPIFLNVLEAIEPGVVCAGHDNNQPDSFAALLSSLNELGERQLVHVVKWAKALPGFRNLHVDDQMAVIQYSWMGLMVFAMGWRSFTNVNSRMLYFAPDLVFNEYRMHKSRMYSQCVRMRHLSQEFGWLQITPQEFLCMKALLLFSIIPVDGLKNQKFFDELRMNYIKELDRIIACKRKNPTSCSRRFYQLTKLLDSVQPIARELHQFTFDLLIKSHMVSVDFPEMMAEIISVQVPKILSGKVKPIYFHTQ
Sequence of Ratio of Nucleoli Translocation and Cytoplasm, AR (gene 367) (P10275 whole entry, looked up): as the sequence (P10275 whole entry, looked up, the tested form may be a part) above

For the compound `CCC[CH2][Sn]([Cl])([CH2]CCC)[CH2]CCC`, the compound was called inactive in test [1], in test [9], in test [10], in test [12] and in test [13]. The AC50 was 11.9 µM (active) in test [2]; 40.1 nM (active) and 70.2 nM (active) in test [3]; 40.3 nM (active) and 70.2 nM (active) in test [4]; 11.8 µM (active) in test [5]; 10.9 µM (active) in test [6]; 17.2 µM (active) in [7]. Besides, the AC50 was 40 nM (active) and 66.5 nM (active) in test [8]; 0.347 µM (active) in [9]; 0.382 µM (active) in [10]; 221 nM (active) and 330 nM (active) in test [11]; 7.27 µM (active) in test [12].
For `COP(=S)(OC)SCN1C(=O)c2ccccc2C1=O`, the AC50 in the test on DIO1 (gene 1733) was 50.9 µM (active). In addition, the outcome in [5], in test [6] and in test [7] was inactive.
For `CC(C)COC(=O)c1ccccc1C(=O)OCC(C)C`, the result in test [1], in [2], in [5], in test [6], in test [7] and in test [8] was inactive. For the same compound, the call in test [10] and in test [12] was inactive. Further, the AC50 was 7.13 µM (active) in test [3]; 7.16 µM (active) in test [4]; 20 µM (active) in test [9]; 9.02 µM (active) in test [11]; 6.67 µM (active) in [13].
On to `N#CC(Br)Br`, for which the outcome in test [3], in [4], in [5], in [6], in test [7] and in test [8] was inactive. In addition, the outcome in test [9], in [10], in [11], in [12] and in test [13] was inactive.
Turning to `CCOC(=O)[C@]1(c2ccccc2)Oc2ccccc2[C@@H]1N`, the call in [1], in test [2], in test [5] and in [6] was inactive.
Take `CCNS(=O)(=O)C(F)(F)C(F)(F)C(F)(F)C(F)(F)C(F)(F)C(F)(F)C(F)(F)C(F)(F)F`: the outcome in test [14], in test [15], in [5] and in test [6] was inactive.
As for `COC(=O)Nc1nc2ccccc2[nH]1`, the outcome in test [16], in [3], in test [4], in test [5], in test [6] and in test [7] was inactive. In addition, the compound was classed as inactive in test [8], in test [9], in test [10], in test [11], in [12] and in test [13].
As for `C[C@]12C=CC3=C4CCC(=O)C=C4CC[C@H]3[C@@H]1CC[C@@H]2O`, the AC50 was 0.00188 µM (active) in test [16] and 0.00266 µM (active) in test [15]. Further, the compound was classed as inactive in test [1], in test [5], in [6] and in [7].
`Nc1ccc(N=Nc2ccccc2)cc1`: the compound was classed as inactive in [1], in test [2], in [5], in test [6] and in test [7].
In the case of `O=C(N[C@H](c1ccccc1)[C@@H]1CN2CCC1CC2)c1c(Cl)ccc(C(F)(F)F)c1Cl`, the AC50 is 1.55 µM (active) in test [3], 1.55 µM (active) in [4] and 1.68 µM (active) in test [8]. For the same compound, the result in [5], in test [6], in [7], in test [9], in test [10] and in [11] was inactive. In addition, the outcome in [12] and in test [13] was inactive.
Consider `CC(C)(C)C(O)(CCc1ccc(Cl)cc1)Cn1cncn1` (configuration not stated), for which the outcome in [1], in test [2], in [5], in test [6], in test [7] and in test [9] was inactive. Moreover, the compound was called inactive in [11] and in [12]. The AC50 in test [3] was 3.76 µM (active); in test [4], 3.75 µM (active); in test [8] it was 3.5 µM (active); in [10] it was 5.9 µM (active); in test [13], 1.22 µM (active).
As for `CC(C)(OOC(C)(C)c1ccccc1)c1ccccc1`, the AC50 in test [14] is 38.5 µM (active). Besides, the outcome in test [17], in test [15], in test [3], in test [4], in test [5] and in [6] was inactive. Also, the compound was classed as inactive in [8], in test [9], in test [10], in test [11], in [12] and in test [13].
As to `CC(C)N(Cc1ccccc1)C(=O)C(C)(C)C`, the compound was called inactive in test [14], in test [17], in test [15], in test [1], in test [2] and in test [5]. Also, the result in test [6] was inactive.
In the case of `CCCCC(CC)COC(=O)c1ccc(C(=O)OCC(CC)CCCC)c(C(=O)OCC(CC)CCCC)c1` (configuration not stated), the compound was called inactive in test [14], in test [17] and in [15].
